Active and inactive are the calls of the source.
Columns and labels:
[1] = system: Plasmodium falciparum Sir2 (PF13_0152, Sir2A); experiment: Plasmodium falciparum Sir2A binding compounds – biochemical, small-molecule microarray, 635 nm fluorescence, primary screen (AID 1098); details: fluorescence 635 nm, higher = more signal;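 further: score merges spot fluorescence intensity with its signal-to-noise ratio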
[2] = probe aDKK1 binding to arrayed compounds – biochemical, biotinylated probe, 635/667 nm fluorescence, primary screen (AID 1099); details: small-molecule microarray, higher = more signal;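 further: score merges 667nm spot fluorescence with signal to noise across triplicate slides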
[3] = probe aCHRDL2 binding to arrayed compounds – biochemical, biotinylated probe, 635/667 nm fluorescence, primary screen (AID 1100); details: small-molecule microarray, higher = more signal
[4] = change in splice reporter luminescence, either direction, cell-based, HEK293, spliceosome inhibition project, primary screen (AID 1101); details: HEK293 splicing luciferase reporter, 24 h, higher = more signal, called active from +8 up or from −8 down;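 further: HEK293 cells carrying a splicing-competent luciferase reporter gene; test concentration not given here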
[5] = target: Fibroblast growth factor 10 (Homo sapiens) (UniProt O15520); experiment: compounds binding fibroblast growth factor 10 – biochemical, small-molecule microarray, 635 nm fluorescence, primary screen (AID 1102); details: FGF10 binding, fluorescence 635 nm, higher = more signal
[6] = system: glycogen synthase kinase-3 (GSK3A per assay name; protocol says GSK3B); experiment: compounds binding glycogen synthase kinase-3 – biochemical, small-molecule microarray, 635 nm fluorescence, GSK3A, primary screen (AID 1103); details: fluorescence 635 nm, higher = more signal; further: the record names both GSK3A and GSK3B
[7] = target: Epidermal growth factor receptor (Homo sapiens) (UniProt P00533); experiment: compounds binding epidermal growth factor receptor – biochemical, small-molecule microarray, 635 nm fluorescence, primary screen (AID 1104); details: EGFR binding, higher = more signal;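 further: score merges 667 nm emission intensity with spot signal to noise over triplicate slides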
[8] = target: Follistatin-related protein 3 (Homo sapiens) (UniProt O95633); experiment: compounds binding follistatin-related protein 3 – biochemical, small-molecule microarray, 635 nm fluorescence, primary screen (AID 1105); details: FSTL3 binding, higher = more signal;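 further: score merges emission near 667 nm and signal to noise per printed spot across three slides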
[9] = target: Dickkopf-related protein 1 (Homo sapiens) (UniProt O94907); experiment: small molecules binding DKK1 protein – biochemical, small-molecule microarray, 635 nm fluorescence scan, primary screen (AID 1106); details: higher = more signal;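 further: score merges emission near 667 nm with signal to noise over three replicate slides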
[10] = system: Inhibin beta A chain (activin A); experiment: small molecules binding activin A – biochemical, small-molecule microarray, 635 nm fluorescence scan, primary screen (AID 1107); details: INHBA, higher = more signal;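 further: mouse activin A protein probed at 4.33 µg/mL on printed slides; score merges bound-protein fluorescence near 667 nm with spot signal-to-noise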
[11] = system: Human papillomavirus type 1a protein E7 (residues 44-93); experiment: small molecules binding HPV E7 44-93 – biochemical, small-molecule microarray, residues 44-93, 635 nm fluorescence, primary screen (AID 1108); details: fluorescence 635 nm, higher = more signal;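 further: E7 fragment applied at 1 µg/mL in TBST for 1 h at 4 C; score combines spot fluorescence with its signal to noise ratio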
[12] = hepatitis C replication reporter changes, two-sided – Huh7 cells, luciferase reporter, HCV replication inhibitor project, primary screen (AID 1109); details: Huh7 HCV replicon luciferase reporter, 48 h; higher = more signal;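 further: huh7 hepatoma cells harbouring a luciferase neomycin HCV replicon reporter; luciferase luminescence as measure of HCV replicon replication; test concentration not given here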
[13] = target: Left-right determination factor 2 (Homo sapiens) (UniProt O00292); experiment: small molecules binding LEFTY2 protein – biochemical, small-molecule microarray, 635 nm fluorescence scan, primary screen (AID 1110); details: higher = more signal
[14] = target: Calmodulin-1 (Homo sapiens) (UniProt P0DP23); experiment: small molecules binding calmodulin-1 with EGTA – biochemical, small-molecule microarray, Cy5-labelled CALM1, profiling panel (AID 1111); details: Cy5-CALM1 binding fluorescence, higher = more signal;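 further: labelled calmodulin applied in Tris saline Tween buffer holding calcium plus EGTA and DTT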
[15] = target: Calmodulin-1 (Homo sapiens) (UniProt P0DP23); experiment: small molecules binding Ca-loaded calmodulin-1 – biochemical, small-molecule microarray, Cy5-labelled CALM1, plus calcium, artefact control for SMM control-protein annotation, profiling panel (AID 1112); details: Cy5-CALM1 binding fluorescence, higher = more signal;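 further: score merges spot fluorescence with signal to noise from triplicate slides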
[16] = probe aWnt5a binding to arrayed compounds – biochemical, biotinylated probe, 635/667 nm fluorescence, primary screen (AID 1113); details: small-molecule microarray, higher = more signal;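 further: score merges 667 nm fluorescence intensity with signal-to-noise per printed feature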
[17] = probe aShh binding to arrayed compounds – biochemical, biotinylated probe, 635/667 nm fluorescence, primary screen (AID 1114); details: small-molecule microarray, higher = more signal;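 further: probe is biotin-labelled aShh protein from a stem cell growth factor screen; measures binding of labelled protein to compounds printed on the slide; score merges feature fluorescence at 667 nm with signal-to-noise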
[18] = probe aNog binding to arrayed compounds – biochemical, biotinylated probe, 635/667 nm fluorescence, primary screen (AID 1115); details: small-molecule microarray, higher = more signal;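 further: probe is biotinylated aNog protein used at 0.15 µg/mL for 1 h at 4 C; z-score combines 667 nm fluorescence of each spot with its signal to noise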
[19] = target: Torsin-1A-interacting protein 1 (Homo sapiens) (UniProt Q5JTV8); experiment: compound microarray binding of lysate hLAP1 – cell lysate, small-molecule microarray, COS7 lysate, 635/667 nm fluorescence, primary screen (AID 1116); details: 635 nm fluorescence, higher = more signal
[20] = target: Alpha-bungarotoxin (Bungarus multicinctus) (UniProt P60615); experiment: compounds binding labelled alpha-BTX control protein – biochemical, small-molecule microarray, Alexa647 label, 635/667 nm fluorescence, artefact control for SMM control protein annotation, profiling panel (AID 1117); details: alpha-BTX-A647 binding fluorescence, higher = more signal
Sequence of Alpha-bungarotoxin (Bungarus multicinctus) (P60615 whole entry, looked up): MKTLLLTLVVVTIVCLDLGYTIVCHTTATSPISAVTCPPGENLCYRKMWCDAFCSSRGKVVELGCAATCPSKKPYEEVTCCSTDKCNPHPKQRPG

Sequence of Left-right determination factor 2 (Homo sapiens) (O00292 whole entry, looked up): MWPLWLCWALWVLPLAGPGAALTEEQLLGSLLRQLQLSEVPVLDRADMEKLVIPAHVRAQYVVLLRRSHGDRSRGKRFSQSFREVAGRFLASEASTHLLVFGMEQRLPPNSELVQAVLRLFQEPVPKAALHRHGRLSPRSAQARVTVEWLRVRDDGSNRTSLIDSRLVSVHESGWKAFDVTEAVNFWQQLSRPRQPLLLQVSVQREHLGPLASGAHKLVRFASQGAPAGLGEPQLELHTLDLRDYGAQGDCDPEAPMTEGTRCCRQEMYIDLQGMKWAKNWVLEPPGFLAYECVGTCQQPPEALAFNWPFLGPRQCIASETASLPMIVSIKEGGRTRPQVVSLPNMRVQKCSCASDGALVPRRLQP
Sequence of Follistatin-related protein 3 (Homo sapiens) (O95633 whole entry, looked up): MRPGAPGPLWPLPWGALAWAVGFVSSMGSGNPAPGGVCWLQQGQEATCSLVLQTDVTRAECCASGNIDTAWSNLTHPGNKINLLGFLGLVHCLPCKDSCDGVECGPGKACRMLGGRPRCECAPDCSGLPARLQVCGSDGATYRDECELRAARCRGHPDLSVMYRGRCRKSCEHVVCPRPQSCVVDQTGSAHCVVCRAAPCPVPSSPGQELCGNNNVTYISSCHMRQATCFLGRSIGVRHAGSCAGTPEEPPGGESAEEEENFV
Sequence of Dickkopf-related protein 1 (Homo sapiens) (O94907 whole entry, looked up): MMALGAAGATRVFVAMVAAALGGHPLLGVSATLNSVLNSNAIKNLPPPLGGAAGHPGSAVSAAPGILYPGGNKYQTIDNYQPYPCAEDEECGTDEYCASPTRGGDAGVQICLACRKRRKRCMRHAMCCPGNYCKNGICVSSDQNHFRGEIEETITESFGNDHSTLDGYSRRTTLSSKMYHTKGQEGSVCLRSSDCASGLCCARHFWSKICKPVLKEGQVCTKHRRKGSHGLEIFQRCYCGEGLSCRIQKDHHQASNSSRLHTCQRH
Sequence of Torsin-1A-interacting protein 1 (Homo sapiens) (Q5JTV8 whole entry, looked up): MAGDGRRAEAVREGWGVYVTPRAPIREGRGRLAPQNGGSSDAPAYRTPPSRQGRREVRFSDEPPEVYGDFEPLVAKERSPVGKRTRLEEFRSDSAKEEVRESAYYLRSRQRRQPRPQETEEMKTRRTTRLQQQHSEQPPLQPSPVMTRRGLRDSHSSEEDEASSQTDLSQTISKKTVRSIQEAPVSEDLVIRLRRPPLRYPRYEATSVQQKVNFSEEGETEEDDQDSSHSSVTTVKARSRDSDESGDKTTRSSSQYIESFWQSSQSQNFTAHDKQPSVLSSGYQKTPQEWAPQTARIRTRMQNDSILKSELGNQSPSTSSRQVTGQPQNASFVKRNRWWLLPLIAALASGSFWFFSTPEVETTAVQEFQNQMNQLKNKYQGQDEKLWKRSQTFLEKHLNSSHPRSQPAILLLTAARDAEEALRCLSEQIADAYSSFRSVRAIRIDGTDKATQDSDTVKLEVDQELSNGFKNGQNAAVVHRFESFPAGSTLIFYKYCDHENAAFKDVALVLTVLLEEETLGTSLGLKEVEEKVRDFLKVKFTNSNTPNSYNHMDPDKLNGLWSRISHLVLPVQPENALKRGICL
Sequence of Fibroblast growth factor 10 (Homo sapiens) (O15520 whole entry, looked up): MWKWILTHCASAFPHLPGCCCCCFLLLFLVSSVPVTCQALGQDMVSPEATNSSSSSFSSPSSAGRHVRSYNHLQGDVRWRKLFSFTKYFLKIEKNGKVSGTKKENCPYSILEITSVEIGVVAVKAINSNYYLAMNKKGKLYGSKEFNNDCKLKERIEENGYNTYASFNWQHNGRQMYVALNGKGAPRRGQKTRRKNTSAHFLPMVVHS
Sequence of Epidermal growth factor receptor (Homo sapiens) (P00533 whole entry, looked up): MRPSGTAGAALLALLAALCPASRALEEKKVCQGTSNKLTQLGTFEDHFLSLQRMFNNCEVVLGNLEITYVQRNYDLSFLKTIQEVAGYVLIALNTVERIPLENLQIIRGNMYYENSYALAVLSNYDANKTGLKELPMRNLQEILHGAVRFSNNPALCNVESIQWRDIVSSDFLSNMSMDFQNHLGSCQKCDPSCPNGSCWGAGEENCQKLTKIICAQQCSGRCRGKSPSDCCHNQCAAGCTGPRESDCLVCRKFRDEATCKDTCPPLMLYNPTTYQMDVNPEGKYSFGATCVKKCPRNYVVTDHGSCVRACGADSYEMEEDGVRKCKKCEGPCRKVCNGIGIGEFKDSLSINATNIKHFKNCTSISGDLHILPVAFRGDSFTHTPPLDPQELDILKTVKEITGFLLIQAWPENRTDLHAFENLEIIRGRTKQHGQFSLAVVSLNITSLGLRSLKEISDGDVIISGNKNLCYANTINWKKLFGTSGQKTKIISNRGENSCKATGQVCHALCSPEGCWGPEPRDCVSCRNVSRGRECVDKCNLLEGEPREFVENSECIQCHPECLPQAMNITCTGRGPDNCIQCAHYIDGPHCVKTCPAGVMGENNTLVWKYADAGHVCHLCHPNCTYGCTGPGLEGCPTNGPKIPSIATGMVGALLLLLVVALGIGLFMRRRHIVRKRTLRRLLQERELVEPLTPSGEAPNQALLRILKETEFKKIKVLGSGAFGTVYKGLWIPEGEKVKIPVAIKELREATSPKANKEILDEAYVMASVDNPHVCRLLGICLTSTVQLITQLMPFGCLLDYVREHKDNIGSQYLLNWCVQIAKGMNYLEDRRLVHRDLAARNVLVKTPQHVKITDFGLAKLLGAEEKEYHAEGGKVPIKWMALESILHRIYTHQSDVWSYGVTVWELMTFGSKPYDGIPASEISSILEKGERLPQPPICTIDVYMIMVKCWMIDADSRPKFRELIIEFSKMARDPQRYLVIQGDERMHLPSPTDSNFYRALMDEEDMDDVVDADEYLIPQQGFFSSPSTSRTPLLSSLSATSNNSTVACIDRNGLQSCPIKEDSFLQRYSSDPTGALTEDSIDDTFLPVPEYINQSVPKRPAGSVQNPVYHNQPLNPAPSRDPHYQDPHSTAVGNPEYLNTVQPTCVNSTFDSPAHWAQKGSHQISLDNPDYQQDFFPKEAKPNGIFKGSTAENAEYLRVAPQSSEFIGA

Structure (SMILES)	composite z-score [1]	composite z-score [2]	composite z-score [3]	z-score [4]	composite z-score [5]	composite z-score [6]	composite z-score [7]	composite z-score [8]	composite z-score [9]	composite z-score [10]	composite z-score [11]	z-score [12]	composite z-score [13]	composite z-score [14]	composite z-score [15]	composite z-score [16]	composite z-score [17]	composite z-score [18]	composite z-score [19]	composite z-score [20]
CCOC(=O)C1CCCCN1 (stereo not given)	0.19	1.06	-0.193	-0.283 (inactive)	0.946	0.682	0.403	0.653	0.516	-0.104	0.728	0.417	0.4	-0.178	-0.483	0.312	0.444	0.144	0.488	0.54
CCCCC=C[C@@H](NC(=O)c1ccc(-c2ccccc2)cc1)c1ccccc1	0.379	0.0006	0.087	2.94 (inactive)	0.462	1.08	0.0139	-0.203	0.381	0.183	1.31	-2.21	0.184	0.107	0.506	0.123	0.934	0.964	1.11	0.401
COCC1=C2[C@@H](CCc3ccccc3)OB(O)C[C@@H]2[C@@H]2C(=O)C=CC(=O)[C@@H]2C1	0.367	-0.0473	-0.0343	1.2 (inactive)	0.378	0.679	0.149	0.647	0.489	0.27	1.01	-2.08	0.363	1.03	0.344	-0.101	0.0684	0.26	0.236	1.43
C=C(C(=O)CC[C@@H](OC(C)=O)c1ccc(CO)o1)C(C)C	-0.78	-0.418	-0.298	0.993 (inactive)	0.826	0.482	-0.289	1.39	0.536	1.41	-0.306	-1.25	0.13	-0.299	-0.89	-0.1	0.213	0.149	1.73	0.844
O=C1O[C@@H](c2ccccc2)[C@@H](c2ccccc2)N2[C@@H](c3ccccc3OCCO)[C@]3(C(=O)Nc4ccc(C#CCCO)cc43)[C@@H](C(=O)N3CCCCCCC3)[C@H]12	2.19	3.2	1.87	-1.32 (inactive)	1.71	1.45	2.05	1.78	2.69	2.05	1.51	-1.74	1.82	3.18	1.89	1.64	3.42	3.79	5.67	4.61
COCCOC(=O)N1C(=O)[C@@]2(c3cc(C#CC4(O)CCCCCC4)ccc31)[C@H](c1ccc(O)cc1)N1[C@H](c3ccccc3)[C@H](c3ccccc3)OC(=O)[C@H]1[C@@H]2C(=O)NC[C@H](O)c1ccccc1	0.355	0.655	0.692	0.355 (inactive)	1.12	1.29	0.783	0.936	1.08	-0.237	1.05	-1.03	0.951	0.896	0.524	-0.0339	0.14	0.0896	1.6	1.76
O=C1OCC=C[C@H]2OC34C=CCN(c5ccc(Cl)cc5)C(=O)[C@H]3N(CCO)C(=O)[C@@H]4[C@@H]12 (stereo not given in full)	0.201	-0.521	0.777	0.169 (inactive)	-0.25	-0.747	-0.962	-1.68	-1.71	-0.303	-0.0723	-0.515	-0.884	-0.577	0.515	-0.28	-0.304	-0.115	0.0143	-0.003
CC(CO)N1C(=O)[C@@H]2[C@H]3C(=O)OCC=C[C@H]3OC23C=CCN(C(C)(C)C)C(=O)[C@@H]13 (stereo not given in full)	0.115	-0.323	0.129	0.74 (inactive)	-0.0566	-0.764	-1.14	-0.205	-0.496	-0.197	-1.89	-0.619	-0.7	-0.119	-0.72	0.308	-0.289	-0.158	-1.13	0.193
COc1ccc(C#Cc2ccc3c(c2)[C@]2(C(=O)N3)[C@H](c3ccc(O)cc3)N3[C@H](c4ccccc4)[C@H](c4ccccc4)OC(=O)[C@H]3[C@@H]2C(=O)O)cc1	1.04	-0.901	-0.596	-0.518 (inactive)	0.368	0.74	-0.209	-0.114	-0.474	0.326	1.19	-0.327	-0.172	0.69	0.805	0.0293	-0.315	1.49	0.684	-0.0251
Cc1ccccc1C(O)C1C=CC2C(=O)N(C)C(=O)C2N1N(c1ccccc1)c1ccccc1 (stereo not given)	-0.167	0.858	0.11	0.595 (inactive)	0.362	-0.401	0.304	0.0459	0.119	1.33	-1.19	-0.247	-0.0024	-0.945	-0.454	0.0737	0.0582	0.387	0.0266	0.305
Cn1cccc1C(O)C1C=CC2C(=O)NC(=O)C2N1Nc1ccc(Cl)cc1Cl (stereo not given)	1.21	1.3	1.33	1.08 (inactive)	0.914	0.593	0.295	1.34	-0.43	0.657	0.981	-0.202	-0.378	2.24	0.879	0.0044	0.184	1.92	2.08	2.28
COCCOC(=O)N1C(=O)[C@@]2(c3cc(C#CC4=CCCCC4)ccc31)[C@H](C(N)=O)[C@H]1C(=O)O[C@H](c3ccccc3)[C@H](c3ccccc3)N1[C@@H]2c1ccccc1OCCO	1.46	0.195	0.367	-1.88 (inactive)	1.24	1.32	0.32	0.733	0.707	0.455	0.22	-3.15	0.423	0.994	-0.121	0.0839	0.173	0.0157	1.25	1.69
CCOC(=O)C1=C[C@@H](c2ccccc2)N(S(=O)(=O)c2ccc(C)cc2)[C@H]1c1ccccc1Cl	1.9	0.379	-0.229	0.328 (inactive)	1.29	1.29	0.683	1.05	0.508	0.556	1.32	-1.55	0.553	1.06	-0.651	-0.0161	0.0121	-0.0784	0.731	1.04
COCCCNC(=O)[C@]1(CCS(=O)(=O)c2ccccc2)N=C(c2ccc(OCCCO)cc2)O[C@@H]1c1ccccc1N=[N+]=[N-]	1.47	1.1	0.698	0.409 (inactive)	1.16	1.29	0.151	0.735	-0.262	0.963	1.23	-0.562	-0.0904	2.09	0.893	0.0988	0.203	0.698	-0.342	2.68
C=C(COC)C(=O)CC[C@@H](OC(=O)c1cccnc1)c1ccc(OCCO)cc1	0.872	0.131	0.423	-0.853 (inactive)	1.55	0.328	0.338	0.847	0.922	1.26	0.757	-2.9	0.659	-0.299	-0.804	-0.0944	-0.237	0.678	0.975	0.661

Source: PubChem BioAssay
